Test [1] addresses T1, Serine/threonine-protein kinase TBK1 (Homo sapiens) (UniProt Q9UHD2).
T1 sequence (whole entry): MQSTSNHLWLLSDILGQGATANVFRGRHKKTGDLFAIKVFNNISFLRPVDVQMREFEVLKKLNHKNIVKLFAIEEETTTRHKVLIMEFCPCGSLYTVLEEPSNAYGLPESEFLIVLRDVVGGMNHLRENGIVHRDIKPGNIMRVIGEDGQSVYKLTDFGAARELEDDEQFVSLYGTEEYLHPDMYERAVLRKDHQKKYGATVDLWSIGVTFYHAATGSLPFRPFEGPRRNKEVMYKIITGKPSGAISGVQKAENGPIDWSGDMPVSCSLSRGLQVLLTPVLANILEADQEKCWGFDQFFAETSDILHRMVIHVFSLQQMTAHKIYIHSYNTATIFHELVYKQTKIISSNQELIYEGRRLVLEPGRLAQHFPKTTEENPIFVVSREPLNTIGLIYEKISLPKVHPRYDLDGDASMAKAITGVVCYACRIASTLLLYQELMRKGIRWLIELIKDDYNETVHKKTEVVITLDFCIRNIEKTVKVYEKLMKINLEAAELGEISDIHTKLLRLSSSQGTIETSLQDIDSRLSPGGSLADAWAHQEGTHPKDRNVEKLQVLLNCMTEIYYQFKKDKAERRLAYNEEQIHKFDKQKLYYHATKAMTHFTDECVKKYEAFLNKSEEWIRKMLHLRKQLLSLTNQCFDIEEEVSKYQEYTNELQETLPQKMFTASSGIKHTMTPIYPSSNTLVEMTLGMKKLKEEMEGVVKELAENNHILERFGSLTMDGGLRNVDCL
The conditions noted are these: at 10 µM.

Test [2] addresses T2, TGF-beta receptor type-1 (Homo sapiens) (UniProt P36897).
T2 sequence (whole entry): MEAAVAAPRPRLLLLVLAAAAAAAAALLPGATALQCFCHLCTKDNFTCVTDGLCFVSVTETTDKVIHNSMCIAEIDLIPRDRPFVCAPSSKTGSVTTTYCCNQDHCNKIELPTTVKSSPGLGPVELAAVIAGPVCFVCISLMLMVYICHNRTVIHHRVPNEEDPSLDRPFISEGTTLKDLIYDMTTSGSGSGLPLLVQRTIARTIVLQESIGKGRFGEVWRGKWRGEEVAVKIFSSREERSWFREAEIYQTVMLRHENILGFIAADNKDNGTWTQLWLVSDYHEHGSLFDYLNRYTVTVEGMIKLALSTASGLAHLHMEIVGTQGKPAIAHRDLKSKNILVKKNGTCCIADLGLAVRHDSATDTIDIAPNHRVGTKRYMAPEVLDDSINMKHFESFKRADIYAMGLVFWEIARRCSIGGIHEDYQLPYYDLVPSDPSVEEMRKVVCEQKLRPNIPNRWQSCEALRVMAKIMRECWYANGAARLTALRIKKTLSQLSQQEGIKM
The conditions noted are these: at 1 µM.

Test [3] concerns the target T2, TGF-beta receptor type-1 (Homo sapiens). The conditions noted are these: at 10 µM.
The target of test [4] is Insulin-like growth factor 1 receptor (Homo sapiens) (UniProt P08069). The conditions noted are these: at 1 µM.
The target is the same in test [5]. The settings on record: at 10 µM.
Test [6] concerns the target T3, Inhibitor of nuclear factor kappa-B kinase subunit alpha (Homo sapiens) (UniProt O15111).
T3 sequence (whole entry): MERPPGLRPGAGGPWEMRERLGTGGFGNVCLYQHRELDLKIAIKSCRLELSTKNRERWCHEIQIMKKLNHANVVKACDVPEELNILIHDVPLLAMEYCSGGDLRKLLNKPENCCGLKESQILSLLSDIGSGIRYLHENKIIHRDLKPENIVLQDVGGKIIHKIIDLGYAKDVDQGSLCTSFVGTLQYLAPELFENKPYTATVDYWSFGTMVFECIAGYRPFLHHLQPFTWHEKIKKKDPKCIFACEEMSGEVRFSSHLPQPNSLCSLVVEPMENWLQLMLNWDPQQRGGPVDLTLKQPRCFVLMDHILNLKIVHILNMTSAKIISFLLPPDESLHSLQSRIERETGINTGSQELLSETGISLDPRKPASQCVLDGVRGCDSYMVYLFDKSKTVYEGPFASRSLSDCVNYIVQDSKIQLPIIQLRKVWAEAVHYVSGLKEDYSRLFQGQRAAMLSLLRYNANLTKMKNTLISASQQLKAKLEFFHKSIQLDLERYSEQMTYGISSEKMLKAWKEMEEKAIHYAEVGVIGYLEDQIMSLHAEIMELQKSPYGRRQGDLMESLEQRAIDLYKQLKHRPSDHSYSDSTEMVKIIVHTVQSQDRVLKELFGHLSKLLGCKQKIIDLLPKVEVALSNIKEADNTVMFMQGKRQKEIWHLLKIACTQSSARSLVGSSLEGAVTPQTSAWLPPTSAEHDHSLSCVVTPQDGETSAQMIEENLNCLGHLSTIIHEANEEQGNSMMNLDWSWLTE
The settings on record: at 1 µM.

The target in test [7] is T3, Inhibitor of nuclear factor kappa-B kinase subunit alpha (Homo sapiens). The settings on record: at 10 µM.
Test [8] deals with T4, Inhibitor of nuclear factor kappa-B kinase subunit beta (Homo sapiens) (UniProt O14920).
T4 sequence (whole entry): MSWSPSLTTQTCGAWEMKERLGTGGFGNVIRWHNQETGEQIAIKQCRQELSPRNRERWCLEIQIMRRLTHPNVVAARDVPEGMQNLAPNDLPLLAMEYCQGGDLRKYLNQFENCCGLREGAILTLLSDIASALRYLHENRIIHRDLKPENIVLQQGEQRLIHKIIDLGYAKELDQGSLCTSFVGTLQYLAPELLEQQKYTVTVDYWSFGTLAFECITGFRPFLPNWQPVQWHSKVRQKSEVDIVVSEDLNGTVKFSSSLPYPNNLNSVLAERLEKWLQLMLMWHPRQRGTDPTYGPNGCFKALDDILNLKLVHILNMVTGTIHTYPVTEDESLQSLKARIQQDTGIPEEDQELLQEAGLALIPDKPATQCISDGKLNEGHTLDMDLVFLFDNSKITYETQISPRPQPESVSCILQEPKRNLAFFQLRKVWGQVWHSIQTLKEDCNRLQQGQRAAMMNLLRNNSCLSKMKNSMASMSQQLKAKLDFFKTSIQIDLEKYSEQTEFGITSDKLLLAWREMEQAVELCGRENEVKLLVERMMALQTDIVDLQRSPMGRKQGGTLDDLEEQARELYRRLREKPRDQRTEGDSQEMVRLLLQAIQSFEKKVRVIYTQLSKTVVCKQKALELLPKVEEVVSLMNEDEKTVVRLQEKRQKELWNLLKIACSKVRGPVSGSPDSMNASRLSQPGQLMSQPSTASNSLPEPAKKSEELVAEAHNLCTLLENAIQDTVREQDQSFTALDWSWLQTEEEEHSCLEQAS
The conditions noted are these: at 1 µM.

The target of test [9] is T4, Inhibitor of nuclear factor kappa-B kinase subunit beta (Homo sapiens). The conditions noted are these: at 10 µM.
The target in test [10] is Insulin receptor (Homo sapiens) (UniProt P06213). The conditions noted are these: at 1 µM.

This passage reports residual activity results from ChEMBL document CHEMBL2218924, “A broad activity screen in support of a chemogenomic map for kinase signalling research and drug discovery” (Biochem J, 2013).

Insulin-like growth factor 1 receptor (Homo sapiens), sequence (P08069 31-736 limits assumed): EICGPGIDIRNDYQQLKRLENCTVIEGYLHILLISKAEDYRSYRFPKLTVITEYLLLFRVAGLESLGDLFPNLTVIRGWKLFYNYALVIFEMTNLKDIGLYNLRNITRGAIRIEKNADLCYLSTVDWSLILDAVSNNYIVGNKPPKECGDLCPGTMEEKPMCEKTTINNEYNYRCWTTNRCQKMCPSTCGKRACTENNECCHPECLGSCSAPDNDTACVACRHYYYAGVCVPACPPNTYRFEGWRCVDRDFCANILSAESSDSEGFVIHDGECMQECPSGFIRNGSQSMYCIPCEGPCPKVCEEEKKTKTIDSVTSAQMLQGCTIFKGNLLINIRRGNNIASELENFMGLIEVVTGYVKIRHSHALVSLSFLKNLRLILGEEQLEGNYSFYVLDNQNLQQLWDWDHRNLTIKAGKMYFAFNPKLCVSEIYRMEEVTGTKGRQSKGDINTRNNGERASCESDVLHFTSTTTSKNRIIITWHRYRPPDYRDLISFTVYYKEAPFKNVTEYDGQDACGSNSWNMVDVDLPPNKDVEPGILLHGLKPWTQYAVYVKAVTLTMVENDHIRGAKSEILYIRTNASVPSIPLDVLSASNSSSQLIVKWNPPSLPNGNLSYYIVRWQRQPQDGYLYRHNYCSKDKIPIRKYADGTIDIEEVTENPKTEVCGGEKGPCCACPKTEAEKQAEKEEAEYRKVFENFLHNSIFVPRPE
Insulin-like growth factor 1 receptor (Homo sapiens), sequence (P08069 741-1367 limits assumed): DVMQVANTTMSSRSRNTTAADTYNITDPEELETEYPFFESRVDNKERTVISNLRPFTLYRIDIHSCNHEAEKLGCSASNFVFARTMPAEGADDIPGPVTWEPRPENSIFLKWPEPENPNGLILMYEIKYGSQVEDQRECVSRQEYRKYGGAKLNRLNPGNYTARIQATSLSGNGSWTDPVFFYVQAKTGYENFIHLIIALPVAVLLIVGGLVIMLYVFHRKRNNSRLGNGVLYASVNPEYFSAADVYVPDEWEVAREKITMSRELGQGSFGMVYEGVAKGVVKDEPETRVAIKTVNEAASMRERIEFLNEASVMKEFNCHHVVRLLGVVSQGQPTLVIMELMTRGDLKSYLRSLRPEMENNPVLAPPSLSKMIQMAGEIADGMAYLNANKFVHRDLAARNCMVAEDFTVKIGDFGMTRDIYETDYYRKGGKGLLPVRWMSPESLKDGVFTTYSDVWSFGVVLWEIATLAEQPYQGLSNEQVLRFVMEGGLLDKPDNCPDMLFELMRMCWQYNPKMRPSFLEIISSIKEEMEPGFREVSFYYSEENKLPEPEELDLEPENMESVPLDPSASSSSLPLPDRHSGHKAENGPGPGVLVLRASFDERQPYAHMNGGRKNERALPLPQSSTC
Insulin receptor (Homo sapiens), sequence (P06213 28-758 limits assumed): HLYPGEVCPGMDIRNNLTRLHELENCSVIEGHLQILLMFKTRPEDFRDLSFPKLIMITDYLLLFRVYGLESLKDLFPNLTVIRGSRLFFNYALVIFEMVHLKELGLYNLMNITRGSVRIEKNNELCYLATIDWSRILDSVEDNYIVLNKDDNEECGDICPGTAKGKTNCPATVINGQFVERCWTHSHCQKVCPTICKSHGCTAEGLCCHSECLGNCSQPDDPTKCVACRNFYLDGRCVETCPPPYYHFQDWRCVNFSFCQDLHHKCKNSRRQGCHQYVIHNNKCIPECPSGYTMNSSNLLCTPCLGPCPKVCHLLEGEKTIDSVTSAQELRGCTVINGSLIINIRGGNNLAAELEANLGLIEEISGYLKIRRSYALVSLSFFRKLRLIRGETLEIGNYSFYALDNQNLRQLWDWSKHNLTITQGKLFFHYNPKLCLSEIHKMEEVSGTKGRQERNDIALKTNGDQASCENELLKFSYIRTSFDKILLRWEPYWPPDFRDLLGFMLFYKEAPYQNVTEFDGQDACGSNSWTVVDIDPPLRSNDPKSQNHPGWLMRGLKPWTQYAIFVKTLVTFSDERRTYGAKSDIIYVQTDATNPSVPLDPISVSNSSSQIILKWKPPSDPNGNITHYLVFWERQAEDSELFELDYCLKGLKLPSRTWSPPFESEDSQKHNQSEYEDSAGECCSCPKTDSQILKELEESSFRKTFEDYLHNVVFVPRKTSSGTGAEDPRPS
Insulin receptor (Homo sapiens), sequence (P06213 763-1382 limits assumed): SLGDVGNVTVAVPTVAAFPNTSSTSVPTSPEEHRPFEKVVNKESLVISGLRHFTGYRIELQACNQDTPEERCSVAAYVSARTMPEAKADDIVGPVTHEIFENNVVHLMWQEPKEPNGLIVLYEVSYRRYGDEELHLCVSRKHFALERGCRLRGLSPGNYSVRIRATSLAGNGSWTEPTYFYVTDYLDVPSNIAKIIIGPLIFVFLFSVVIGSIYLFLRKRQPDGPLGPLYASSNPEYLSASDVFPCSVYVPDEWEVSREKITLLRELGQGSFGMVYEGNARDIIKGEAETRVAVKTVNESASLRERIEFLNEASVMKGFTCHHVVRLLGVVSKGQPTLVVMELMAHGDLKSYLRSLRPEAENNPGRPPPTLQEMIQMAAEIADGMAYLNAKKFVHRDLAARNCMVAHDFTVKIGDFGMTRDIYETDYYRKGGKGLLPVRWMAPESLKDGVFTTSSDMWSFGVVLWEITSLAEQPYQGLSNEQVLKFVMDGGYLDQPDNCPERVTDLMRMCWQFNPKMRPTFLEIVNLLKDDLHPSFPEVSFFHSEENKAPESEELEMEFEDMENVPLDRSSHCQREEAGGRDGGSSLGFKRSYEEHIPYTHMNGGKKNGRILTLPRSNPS

Consider `CO[C@H]1C[C@@H]2CC[C@@H](C)[C@@](O)(O2)C(=O)C(=O)N2CCCC[C@H]2C(=O)O[C@H]([C@H](C)C[C@@H]2CC[C@@H](O)[C@H](OC)C2)CC(=O)[C@H](C)/C=C(\C)[C@@H](O)[C@@H](OC)C(=O)[C@H](C)C[C@H](C)/C=C/C=C/C=C/1C`, for which the residual activity worked out at 55% in test [1]; 82% in test [2]; 78% in [3]; 96% in [4]; 74% in [5]; 121% in [6]. Besides, the residual activity came to 148% in test [7], 104% in test [8], 124% in [9] and 107% in [10].

By residual activity is commonly meant the signal under treatment as a percentage of the control signal.
